Values without a mark were called inactive. Inconclusive results are not listed. Where a call stands in place of a potency, no number is given. Activity calls are given as the source filed them. Unless noted, the call rests on the fitted dose curve; in most records, active means well fitted curve in the direction sought with a large enough effect; inconclusive means small, poorly fitted or top-dose-only effect, or another doubt; inactive means no such curve, though single readings can be large; an effect the other way counts as inactive or inconclusive.
Legend:
MKL-2 = assay: qHTS assay to identify novel small-molecules to repurpose for Merkel cell carcinoma treatment (AID 1296009); conditions: MCC and control cell lines, CellTiter-Glo viability, 72 h; series mostly up to 46 µM; further: nearly all actives have a fitted effect of over 60% in size; further: potency means the concentration at half of the fitted maximal effect
How it was run: (§1)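 After compound transfer in DMSO, plates were kept 72 hr at 37 degree celsius. Luminescent ATP signal from CellTiter-Glo served as viability measure, normalized against DMSO and no-cell controls.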

NIH3T3 = assay: as above; conditions: MCC and control cell lines, CellTiter-Glo viability, 72 h; at 44.8 µM (top of the series) unless noted
How it was run: as §1

UISO = assay: as above; conditions: MCC and control cell lines, CellTiter-Glo viability, 72 h; series mostly up to 46 µM
How it was run: as §1

WaGa = assay: as above; conditions: MCC and control cell lines, CellTiter-Glo viability, 72 h; series mostly up to 46 µM
How it was run: as §1

C33A = assay: Primary qHTS to identify gynecologic anti-cancer compounds using libraries of approved drugs and bioactive compounds (AID 1345084); conditions: Gynecologic cancer cell panel viability, ATPlite luminescence, 48 h; series mostly up to 57.5 µM; further: nearly all actives have a fitted effect of over 55% in size
How it was run: (§2)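 Cytotoxicity screen measuring ATP content by luciferase luminescence. Each compound is applied at five concentrations for 48 h at 37 C with 5% CO2.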

CAOV3 = assay: as above; conditions: Gynecologic cancer cell panel viability, ATPlite luminescence, 48 h; series mostly up to 57.5 µM
How it was run: as §2

CASKI = assay: as above; conditions: Gynecologic cancer cell panel viability, ATPlite luminescence, 48 h; series mostly up to 57.5 µM
How it was run: as §2

Es-2 = assay: as above; conditions: Gynecologic cancer cell panel viability, ATPlite luminescence, 48 h; series mostly up to 57.5 µM
How it was run: as §2

HeLa = assay: as above; conditions: Gynecologic cancer cell panel viability, ATPlite luminescence, 48 h; series mostly up to 57.5 µM
How it was run: as §2

Hek293T = assay: as above; conditions: Gynecologic cancer cell panel viability, ATPlite luminescence, 48 h, control line for the selectivity index; series mostly up to 57.5 µM
How it was run: as §2

JEG-3 = assay: as above; conditions: Gynecologic cancer cell panel viability, ATPlite luminescence, 48 h; series mostly up to 57.5 µM
How it was run: as §2

OV90 = assay: as above; conditions: Gynecologic cancer cell panel viability, ATPlite luminescence, 48 h; series mostly up to 57.5 µM
How it was run: as §2

PA-1 = assay: as above; conditions: Gynecologic cancer cell panel viability, ATPlite luminescence, 48 h; series mostly up to 57.5 µM
How it was run: as §2

SKOV3 = assay: as above; conditions: Gynecologic cancer cell panel viability, ATPlite luminescence, 48 h; series mostly up to 57.5 µM
How it was run: as §2

Tov-21-G = assay: as above; conditions: Gynecologic cancer cell panel viability, ATPlite luminescence, 48 h; series mostly up to 57.5 µM
How it was run: as §2

Tov112D = assay: as above; conditions: Gynecologic cancer cell panel viability, ATPlite luminescence, 48 h; series mostly up to 57.5 µM
How it was run: as §2

[1] = Drug repurposing screens with cells derived from glioblastoma tumor samples (AID 1345199); conditions: GBM patient neurospheres viability, ATP luminescence, 48 h; further: nearly all actives have a fitted effect of over 40% in size; further: potency means the concentration at half of the fitted maximal effect
How it was run: (§3)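 Four patient lines of CD133+ GBM neurospheres were screened at several concentrations; hits were retested in those lines plus three slower-growing GBM lines, using 48-hour treatment and ATP-based viability.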

astro = assay: as above; conditions: viability, ATP luminescence, 48 h; series mostly up to 45.9 µM
How it was run: as §3

[2] = molecular target: Nuclear receptor subfamily 1 group I member 2 (Rattus norvegicus) (UniProt Q9R1A7); assay: qHTS assay for small molecule activators of the rat pregnane X receptor (rPXR) signaling pathway (AID 651751; call rule not given here); conditions: rPXR reporter cells, luciferase (One-Glo), 24 h
Chain of Nuclear receptor subfamily 1 group I member 2 (Rattus norvegicus) (Q9R1A7 whole entry, looked up): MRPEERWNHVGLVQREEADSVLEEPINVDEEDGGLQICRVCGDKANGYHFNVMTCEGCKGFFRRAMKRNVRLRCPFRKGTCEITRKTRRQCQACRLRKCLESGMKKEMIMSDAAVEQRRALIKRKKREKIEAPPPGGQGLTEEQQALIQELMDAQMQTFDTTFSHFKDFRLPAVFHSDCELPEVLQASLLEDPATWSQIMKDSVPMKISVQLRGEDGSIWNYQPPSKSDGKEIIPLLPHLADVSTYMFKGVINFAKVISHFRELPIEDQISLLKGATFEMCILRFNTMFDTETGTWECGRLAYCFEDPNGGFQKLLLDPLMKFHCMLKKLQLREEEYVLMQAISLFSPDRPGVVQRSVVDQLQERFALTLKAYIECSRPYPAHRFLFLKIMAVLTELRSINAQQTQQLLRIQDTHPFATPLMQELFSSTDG

[3] = at 45.9 µM (top of the series), tumour line B
[4] = at 45.9 µM (top of the series), tumour line D
[5] = at 46.1 µM (top of the series), tumour line C
[6] = at 46 µM (top of the series), tumour line A

In the case of `CC(C)(C)C(=O)C(Oc1ccc(Cl)cc1)n1ccnc1` (configuration not stated), the Potency (MKL-2) is reported as “inactive”, the outcome (NIH3T3) is reported as “inactive” and the Potency (UISO) is reported as 11.9 µM (active). The Potency (WaGa) was “inactive”, the Potency (C33A) was “inactive” and the Potency (CAOV3) was “inactive”. For the same compound, the Potency (CASKI) was “inactive”, the Potency (Es-2) was “inactive” and the Potency (HeLa) was “inactive”. The Potency (Hek293T) was “inactive”, the Potency (JEG-3) was “inactive” and the Potency (OV90) was “inactive”. The Potency (PA-1) was “inactive”, the Potency (SKOV3) was “inactive” and the Potency (Tov-21-G) was “inactive”. The Potency (Tov112D) was “inactive”, the activity, negative = cell killing [1, 3] was -7.03% and the activity, negative = cell killing [1, 4] was -26.6%. The activity, negative = cell killing [1, 5] was -0.0869%, the Potency ([1]; tumour line A) was 12.6 µM (active) and the Potency (astro) was “inactive”.

For `COC(=O)[C@H]1[C@H]2C[C@@H]3c4[nH]c5cc(OC)ccc5c4CCN3C[C@H]2C[C@@H](OC(=O)COc2ccc(OC)cc2)[C@@H]1OC`, the Potency (MKL-2) was “inactive”, the outcome (NIH3T3) was “inactive” and the Potency (UISO) was “inactive”. For the same compound, the Potency (WaGa) was “inactive”, the Potency (C33A) was “inactive” and the Potency (CAOV3) was “inactive”. For the same compound, the Potency (CASKI) was “inactive”, the Potency (Es-2) was “inactive” and the Potency (HeLa) was “inactive”. The Potency (Hek293T) was “inactive”, the Potency (JEG-3) was “inactive” and the Potency (OV90) was “inactive”. For the same compound, the Potency (PA-1) was “inactive”, the Potency (SKOV3) was “inactive” and the Potency (Tov-21-G) was “inactive”. The Potency (Tov112D) was “inactive”, the activity, negative = cell killing [1, 3] was -20.4% and the Potency ([1]; tumour line A) was 11.2 µM (active). For the same compound, the Potency (astro) was “inactive”.

For `CC(=O)CCC(=O)O`, the Potency (MKL-2) was “inactive”, the outcome (NIH3T3) was “inactive” and the Potency (UISO) was “inactive”. For the same compound, the Potency (WaGa) was “inactive”, the Potency (C33A) was “inactive” and the Potency (CAOV3) was “inactive”. The Potency (CASKI) was “inactive”, the Potency (Es-2) was “inactive” and the Potency (HeLa) was “inactive”. The Potency (Hek293T) was “inactive”, the Potency (JEG-3) was “inactive” and the Potency (OV90) was “inactive”. The Potency (PA-1) was “inactive”, the Potency (SKOV3) was “inactive” and the Potency (Tov-21-G) was “inactive”. The Potency (Tov112D) was “inactive”, the activity, negative = cell killing [1, 3] was -11.2% and the activity, negative = cell killing [1, 4] was -13.2%. For the same compound, the activity, negative = cell killing [1, 6] was -21%, the activity, negative = cell killing [1, 5] was -0.404% and the Potency (astro) was “inactive”.

With `CCOC(=O)[C@H](CCc1ccccc1)N[C@@H](C)C(=O)N1C(=O)N(C)C[C@H]1C(=O)O` the Potency (MKL-2) was “inactive”, the outcome (NIH3T3) was “inactive” and the Potency (UISO) was “inactive”. The Potency (WaGa) was “inactive”, the Potency (C33A) was “inactive” and the Potency (CAOV3) was “inactive”. For the same compound, the Potency (CASKI) was “inactive”, the Potency (Es-2) was “inactive” and the Potency (HeLa) was “inactive”. For the same compound, the Potency (Hek293T) was “inactive”, the Potency (JEG-3) was “inactive” and the Potency (OV90) was “inactive”. The Potency (PA-1) was “inactive”, the Potency (SKOV3) was “inactive” and the Potency (Tov-21-G) was “inactive”. The Potency (Tov112D) was “inactive”, the activity, negative = cell killing [1, 3] was -4.44% and the activity, negative = cell killing [1, 4] was -4.75%. For the same compound, the activity, negative = cell killing [1, 6] was -37.7% and the Potency (astro) was “inactive”.

For `O=C(O)[C@H](O)c1ccccc1`, the Potency (MKL-2) was “inactive”, the outcome (NIH3T3) was “inactive” and the Potency (UISO) was “inactive”. The Potency (WaGa) was “inactive”, the Potency (C33A) was “inactive” and the Potency (CAOV3) was “inactive”. For the same compound, the Potency (CASKI) was “inactive”, the Potency (Es-2) was “inactive” and the Potency (HeLa) was “inactive”. The Potency (Hek293T) was “inactive”, the Potency (JEG-3) was “inactive” and the Potency (OV90) was “inactive”. For the same compound, the Potency (PA-1) was “inactive”, the Potency (SKOV3) was “inactive” and the Potency (Tov-21-G) was “inactive”. The Potency (Tov112D) was “inactive”, the activity, negative = cell killing [1, 3] was -2.7% and the activity, negative = cell killing [1, 4] was 3.57%. For the same compound, the activity, negative = cell killing [1, 5] was 1.65% and the Potency (astro) was “inactive”.

With `Oc1cccc(O)c1` the Potency (MKL-2) was “inactive”, the outcome (NIH3T3) was “inactive” and the Potency (UISO) was “inactive”. The Potency (WaGa) was “inactive”, the Potency (C33A) was “inactive” and the Potency (CAOV3) was “inactive”. For the same compound, the Potency (CASKI) was “inactive”, the Potency (Es-2) was “inactive” and the Potency (HeLa) was “inactive”. For the same compound, the Potency (Hek293T) was “inactive”, the Potency (JEG-3) was “inactive” and the Potency (OV90) was “inactive”. The Potency (PA-1) was “inactive”, the Potency (SKOV3) was “inactive” and the Potency (Tov-21-G) was “inactive”. For the same compound, the Potency (Tov112D) was “inactive”, the activity, negative = cell killing [1, 3] was -16.6% and the activity, negative = cell killing [1, 4] was -5.28%. The activity, negative = cell killing [1, 5] was 27.8%, the Potency (astro) was “inactive” and the max response [2] was 4.18%.

— PubChem BioAssay (NCATS)
